Changes are numbered by the printed parent chain. Whole data set: some 24,000 sequences, median “enrichment r” near 0.99, cut for the highest 2% near 3.7. The list comes from a sample in which the highest values are over-represented; it also holds similar and randomly drawn sequences.
T1: UNK ZnF1-3 (human, UniProt Q9C0B0 31-174)
T1 sequence: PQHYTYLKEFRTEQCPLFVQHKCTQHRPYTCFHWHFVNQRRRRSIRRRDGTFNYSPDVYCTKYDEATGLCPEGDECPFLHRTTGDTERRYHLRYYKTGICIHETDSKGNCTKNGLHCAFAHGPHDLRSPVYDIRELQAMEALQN

B1: chr14:89307221:89307222:+_ENSG00000165533_ENST00000346301|hu_mus|hu_hu_hu_mus_False|18_78 (ssRNA)
RNA: GGGAGUUCUACAGUCCGACGAUCUCCUGUUUGGUUAGUGCCAGGGAGCUUCAAAGACGUUCCAGGGCGUGGGACCUGAGCAAUAGCAUUUUCAUCCAGGAUCAUUUCAGCAAUUCCUUCCUGAUCUACAUCAAUUUCAUCUAUCAACAGAGGAUUGAGCAUCA
B2: chr7:7679991:7679992:-_ENSG00000106399_ENST00000396682|hu_hu|hu_hu_hu_mus_False|68_88 (ssRNA)
RNA: GGGAGUUCUACAGUCCGACGAUCUGGGAUGAAUCUUUUCCAGCUUCCCUACGAAGCACACGGGCCGGUCGAUGAAUUGUGGUAACAUGCUGGCGUUGACGCGCGCUUUGGGGAGCUGCAUUAUGUCCUCCAUGAUUCUGCCGCCAACAGAGGAUUGAGCAUCA
B3: 96788939_96789059_3507_CDS_ENSG00000066739_ENST00000359933|human|control|control (ssRNA)
RNA: GGGAGUUCUACAGUCCGACGAUCACAAACAUCUUUCAAGGAAUGAGCACCUCCUUCCUCUUCCUCCUGGUAGUGACCAUCAUUCUCCUCUUCUUCUUCAGCUGCAAUUCUCUCCAAAAUGGAAUGCAUGGCUGGUGGAUUUAUCAACAGAGGAUUGAGCAUCA
B4: chr9:74900086:74900087:+_ENSMUSG00000007656_ENSMUST00000169492|mus_mus|motif|central (ssRNA)
RNA: GGGAGUUCUACAGUCCGACGAUCUUGUCCCAAGUGAGGAUACCUUGCCUUUAACUUUGCUUCUUCAGCUUUCUCUGGACGGGUUACUUUAUCUUCCAUUUCCUUUUGCUCCUCCGCAGACGCUGCCUCGGGGACUUCCGCGGACAACAGAGGAUUGAGCAUCA
B5: chr3:139236485:139236486:-_ENSG00000114115_ENST00000232219|hu_mus|FALSE|FALSE (ssRNA)
RNA: GGGAGUUCUACAGUCCGACGAUCCUGAAGACCAAGGUUAUCUCCUCGGGCUGUUCGGGCUGCUCAGUGUACUUUCUUAAACACUUGCUUGCAGAUCACACCCUCAGCUCUCAUUUCCAGGUGAAGUUCAUCACCCUCGAUCCACAACAGAGGAUUGAGCAUCA
B6: 133975656_133975776_5164_3pUTR_ENSG00000205060_ENST00000378509|human|control|control (ssRNA)
RNA: GGGAGUUCUACAGUCCGACGAUCCAUUUCUCUGUCCGUUUAGGUCAAUGCCAACUGGUCCACCAGUGAACAUGUCCACCGGCCCUGAGCUAACUCAUUGGUUUAUUAUUCCUGACCUAAGGUGUUUUACUUCCCCUCUCCAUACAACAGAGGAUUGAGCAUCA
B7: chr1:39494447:39494448:+_ENSG00000168653_ENST00000372967|hu_mus|hu_hu_hu_mus_False|18_98 (ssRNA)
RNA: GGGAGUUCUACAGUCCGACGAUCGCACCGAGCGGCGAUCUUGUAGGGCUGUUCUGCGCUUAGGAACAUAAAGUGCCGGUCCAGGCUGAUGCCCAGCUUUUUCUGUAUGUCAAGGAAAGGCAUGGCCCUGCAGUGCCCUUGUCACAACAGAGGAUUGAGCAUCA
B8: chr20:43533646:43533647:+_ENSG00000166913_ENST00000353703|hu_hu|motif|central (ssRNA)
RNA: GGGAGUUCUACAGUCCGACGAUCGAAAUUUAGUGCCAGACCAAGACGAAUUGGGUGUGUAGGCUGCAUUUCUUUCUUACGGAUUUCAAAUGCUUCCUGGUAAGCCUGCUGGGAGUUCGACACAGUGGUUUGUUUGUUGUCUCCCAACAGAGGAUUGAGCAUCA
B9: chr11:77340908:77340909:-_ENSG00000074201_ENST00000525064|hu_hu|hu_hu_hu_mus_True|8_8 (ssRNA)
RNA: GGGAGUUCUACAGUCCGACGAUCGUUUGGAUCCCUGGACACCGCAUGUAAACUAAUGGUGGGGUAUUCCAGUGAGAAUCCUAAUCCCGAACCAUCUAACCAGGACAGGCGGCUCUCCGCGAUGUAAAGGGUACCAGUGCCGAGCAACAGAGGAUUGAGCAUCA
B10: 135097835_135097955_579_3pUTR_ENSMUSG00000040731_ENSMUST00000036125|mouse|control|control (ssRNA)
RNA: GGGAGUUCUACAGUCCGACGAUCAAGUCCAUGUUGGAGCCACGCAGAGGAGGGCCAUCUCGAAAGCGACUCCCCAUUGGAGGGCCUGCUCGCCGGUCCCCAGGGCGACUGCCCCCCCUACCCCCUAAGAAGUCAUCCCUGUAGCAACAGAGGAUUGAGCAUCA
B11: chr19:16212804:16212805:+_ENSG00000167460_ENST00000300933|hu_mus|hu_hu_hu_mus_False|48_58 (ssRNA)
RNA: GGGAGUUCUACAGUCCGACGAUCAACAAUUCUGGAGUGAAGGAAAGAUGUAACAUGGAACAGCAUUAAAGCUCAGUAUUACUAUAUGUGGGUAAUUAUGAUCACCCCAGCAUUCUCGCUUGGAAUGCUUAAAGACAAUCUGUUCAACAGAGGAUUGAGCAUCA
B12: chr18:9954606:9954607:+_ENSG00000101558_ENST00000400000|hu_mus|FALSE|FALSE (ssRNA)
RNA: GGGAGUUCUACAGUCCGACGAUCCCAUUUCCCCCACAGAAAACCUCUUGGCAUUUCCUGAAUGAGUGGGAUUAGCAAUCUAAAUAAAUCAUAUUUCAAGAGGUAACAGCAACAGAUAAAAUUUAAAGGAAUUAUUAAAAUAACCAACAGAGGAUUGAGCAUCA
B13: chr3:75345182:75345183:-_ENSMUSG00000027835_ENSMUST00000161137|mus_hu|FALSE|FALSE (ssRNA)
RNA: GGGAGUUCUACAGUCCGACGAUCAUGUGGUCUCAGCUUCAUUCUUCAUCUCUUCCAUUGUCAUCCUCAUUCAAAAGCCAACUACAGUUGAAAAAGCAGUGCUAAAAUGCAGAGGAAUCUUCAUUCACUGCAAUAUUUCUUCUCCAACAGAGGAUUGAGCAUCA
B14: 104554200_104554320_324_3pUTR_ENSMUSG00000032621_ENSMUST00000074616|mouse|control|control (ssRNA)
RNA: GGGAGUUCUACAGUCCGACGAUCAUCAGAUCCAUACAAAGAAACAAAUAAGAAGAACAUAAGGCUUUCCUUUUAUCCUGCUCUAUUAGGAAAAAUAAAAGUGAGCAAAACUUCAAAGACUAACAAUCUCAUUAAUGGAACAUUCAACAGAGGAUUGAGCAUCA
B15: chr19:16212804:16212805:+_ENSG00000167460_ENST00000300933|hu_mus|hu_hu_hu_mus_False|8_78 (ssRNA)
RNA: GGGAGUUCUACAGUCCGACGAUCAACAAUUCUGGAGUGAAGGAAAGAUGUAACAUGCAAUUAAUUAAAAGCUCAGUCAGAAGGCACAUGGGCAACAAUGAUCACCCCAGCAUUCUCGCUUGGAAUGUGCUUGAGAAAUCUGUUCAACAGAGGAUUGAGCAUCA
B16: 54572216_54573035_2393_CDS_ENSG00000067248_ENST00000251636|human|control|control (ssRNA)
RNA: GGGAGUUCUACAGUCCGACGAUCAUCUUCAAGAUGAAAAACCUCAACAGGAUAACUUCUUCCUGAAAUUCUGAGAAUGGGGCAGUGUGUGAAAUAUGUAGAAAAUUUUUCGCUGUCCACAGUGGCACUCAUUAGAAUCAAGUGCAACAGAGGAUUGAGCAUCA
B17: chr18:9954606:9954607:+_ENSG00000101558_ENST00000400000|hu_hu|FALSE|FALSE (ssRNA)
RNA: B12 RNA with C24A, A26C, U27A, C30U, C36A, A37G, A41U, A129G
B18: chr2:73656703:73656704:-_ENSMUSG00000027104_ENSMUST00000100009|mus_hu|FALSE|FALSE (ssRNA)
RNA: GGGAGUUCUACAGUCCGACGAUCAAGAAAUGGAAGUGGGAAGAAAGAUUCAGUAACACCCCCAUUUAUUAAAACACCAGCAAAUUAAAAGUGAAAUAAAUCACAAUGAAUUAUAAUACAAUUUACACAUUGAGCACAGAAAAACAACAGAGGAUUGAGCAUCA
B19: 36138064_36138184_3590_3pUTR_ENSG00000100320_ENST00000405409|human|control|control (ssRNA)
RNA: GGGAGUUCUACAGUCCGACGAUCAAAGCAAAAGCAAAAUCCUCCCUGCCCCCAUUCCCUAGAACUGUGAAAGCCCGCAUCCCAUUCCCCGCUCCUCUAACUAAAAUAUUUAUAUACAUACAACAAAAAUUGUCUUAACAGCAACAACAGAGGAUUGAGCAUCA
B20: chr9:42776432:42776433:-_ENSMUSG00000059495_ENSMUST00000165665|mus_hu|FALSE|FALSE (ssRNA)
RNA: GGGAGUUCUACAGUCCGACGAUCUAACAAAUUUAUAGUCAAGAAAAUAAAAUUUGCUUUCCUCUCCCACCCAAAUCCCAACCCUCAAUAGAAAAGACGACAAUGGAAGAAAACACACCCAUUUUCAAGUGCCUGCUAUUUAGUCAACAGAGGAUUGAGCAUCA
B21: chr12:493273:493274:-_ENSG00000073614_ENST00000399788|hu_mus|hu_hu_hu_mus_False|48_58 (ssRNA)
RNA: GGGAGUUCUACAGUCCGACGAUCUUUUCUCUCCACCACAGGGAUCUUCAAUGUAGAUCCUUGAAGUUCCCAAAAUUUUGCUAGUUGAUCCAAGAAAUCCAAUCUUACUCUAGUCAUUGCCUCAAGUUCAUUCAGGCGCUGGACCAACAGAGGAUUGAGCAUCA
B22: chr3:57569730:57569731:-_ENSG00000168374_ENST00000303436|hu_mus|FALSE|FALSE (ssRNA)
RNA: GGGAGUUCUACAGUCCGACGAUCAUAUUCUACUGUUUCCACAUUAAAACCAAUGGUAGGAAUGGUGGUGACUAUUUCCCCUAAUUUCAGUUUAUACAGAAUUGUCGUCUUGCCAGCAGCAUCCAAUCCAACCAUCAAAAUGCGCAACAGAGGAUUGAGCAUCA

molecular target: T1, UNK ZnF1-3; assay: nsRBNS (natural sequence RNA bind-n-seq); RBNS binding buffer (assumed for nsRBNS): 25 mM Tris pH 7.5, 150 mM KCl, 3 mM MgCl2, 0.01% Triton X-100, 500 ug/ml BSA, 20 U/ml SUPERase-In, 4 C; UNK is unkempt and MSI1 is Musashi-1; names of the RNAs are library labels; protein concentration not given here; high values mean tight binding

Binder	binding signal [enrichment R]
B1	0.843
B2	0.498
B3	1
B4	0.353
B5	0.756
B6	0.604
B7	0.479
B8	0.731
B9	1.2
B10	0.982
B11	0.913
B12	4.49
B13	1.23
B14	0.765
B15	1.42
B16	1.16
B17	3.36
B18	4.55
B19	3.79
B20	4.14
B21	0.927
B22	0.905

From publication PMC12136788
